# This is a sample that favours compounds with a hit; in the whole collection about 1.3% have one here.
# Cardiac RTF inh = cardiac RTF calcium desensitization | P19429+P45379 | IANBD-labeled cardiac RTF, Ca2+ fluorescence | inhibition, % at 7.15 µM | hit rate 0.12% among 340,000;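 active = inhibition above the mean inhibition of all tested compounds plus 3 SD, cut at about 17% in these data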;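 also: assay run at fixed EC70 calcium of 1.6 mM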
# LANA-H2B inh = blocks KSHV LANA binding to histone H2A/H2B. Q9QR71. cell-free LANA-H2A/H2B peptide, fluorescence polarization. inhibition, % (no concentration beside the values). hit rate 0.6% among 320,000; in the data active = inhibition mostly above about 10%, no sharp cut-off; inactive = mostly below about 6.7%
# RTF Ca sens act = increases calcium sensitivity of human cardiac regulated thin filaments; P19429+P45379; AID 493008; IANBD-labeled TnC RTF fluorescence at EC20 calcium; 0% EC20 calcium, 100% full calcium; hit rate 0.24% among 340,000; activation, % at 7.2 µM;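 active = activation above the mean over all tested compounds plus 3 SD, cut at about 30% in these data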;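 also: rise in fluorescence read as greater calcium sensitivity of cardiac thin filaments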
# Keap1 Nrf2 FP = disrupts human Keap1 binding to Nrf2 peptide; Keap1 Kelch-Nrf2 peptide fluorescence polarization, 1536-well; inhibition, % at 9.4 µM; hit rate 0.15% among 340,000; Q14145; in the data active = inhibition above about 12%;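 also: human Keap1 Kelch domain with fluorescein labeled Nrf2 9mer peptide probe; 0% = neutral control wells and 100% = peptide positive control; higher means more block of Keap1 binding to Nrf2 peptide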
# LANA DNA inh = inhibitors of KSHV LANA C-terminal domain DNA binding; MBP-C-LANA/FAM-LBS DNA binding, fluorescence polarization; inhibition, % at 9 µM; hit rate 0.078% among 340,000;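 active = highest replicate inhibition at or above 60% at 9 µM, even if other replicates fall short; inactive = all replicates below 60% inhibition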;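 also: 0% = neutral control wells and 100% = 4 µM acridine orange control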
# E coli Lon inh = inhibits E. coli Lon protease. purified E. coli Lon protease, fluorescence polarization. inhibition, % at 7.94 µM. hit rate 0.42% among 360,000. AID 602123; in the data active = inhibition above about 13%, passing the limit was not always enough;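 also: 0% = enzyme with probe and DMSO and 100% = no enzyme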
# Keap1 Kelch bind = binders of human Keap1 Kelch domain; hit rate 8% among 400; shares compounds with Keap1 Nrf2 FP; AID 651823; max delta Tm, degrees C; Keap1 Kelch thermal shift, delta Tm; stronger effect = higher value; in the data active = max delta Tm above about 0.48 degrees C
# Sypro dye melt = shifts Sypro Orange melt without protein, a false positive. shares compounds with Keap1 Nrf2 FP. Sypro Orange dye-only thermal melt, no protein, delta Tm; top dose 26 µM. delta Tm, degrees C (no concentration beside the values). 140 tested, under 10 active;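 active = at highest dose tested, delta Tm positive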
# * hit, by the source's call; · = no result shown.
SMILES,Cardiac RTF inh,LANA-H2B inh,RTF Ca sens act,Keap1 Nrf2 FP,LANA DNA inh,E coli Lon inh,Keap1 Kelch bind,others
Cc1ccc2nc(C)cc(C(=O)N/N=C/c3ccncc3)c2c1,4,1,-4,-1,0,1,·,
O=C(N=c1ccn(-c2nc3ccccc3nc2NS(=O)(=O)c2ccccc2)cc1)c1ccccc1Cl,-5,3,-2,-10,7,-3,·,
O=C(CN1CCN(C(=O)CNC(=O)c2ccc3c(c2)OCO3)CC1)Nc1ccc(F)cc1,-24,-3,10,62*,·,1,-0.08,
Nc1ccc(C(=O)O)cc1[N+](=O)[O-],-4,-1,3,-4,2,-7,·,
COc1ccc(S(=O)(=O)N(C)C)cc1NC(=O)CSc1nncs1,-10,1,6,-1,2,-6,·,
CC(C)N(Cc1ccccc1)C(=O)COC(=O)c1c(F)cccc1F,1,-1,-7,-4,1,-1,·,
O=C(CSCC(=O)Nc1ccccc1)N/N=C/c1c(O)ccc2ccccc12,2,5,-9,12*,-3,-9,0.09,Sypro dye melt=-27
CCOC(=O)CC1C(=O)NCCN1c1nc2ccc(C)cn2c(=O)c1/C=C1\SC(=S)N(C(C)CC)C1=O (stereo unspecified),·,-28,·,·,·,·,·,
C=CCn1c(=O)/c(=C\c2ccsc2)s/c1=C(/C#N)C(=O)NCCN1CCOCC1,1,6,7,16*,21,-6,-0.17,Sypro dye melt=-22
Cn1ccnc1Sc1cc(NCCCO)c([N+](=O)[O-])c2nonc12,-3,-5,2,13*,1,2,-0.01,
CN(C)c1ccc(NC(=O)CSc2nc3c(c(=O)[nH]2)CCCC3)cc1,-11,1,3,-2,1,-9,·,
COc1cc(C#Cc2c(C=O)n(C)c3ccccc23)cc(OC)c1,-12,-2,3,30*,12,6,-0.17,
C=CCn1cccc(C(=O)Nc2ccc(OC)c(Cl)c2)c1=O,-8,-3,32*,48*,-2,-1,-0.06,
CC(C)(C)N(Cc1ccccc1)C(=O)CN1C(=O)c2ccccc2C1=O,6,-5,-5,2,-1,-3,·,
CNC(=O)C1CC(=O)N(c2ccc(OCC(=O)Nc3ccc(F)cc3)cc2)C1 (stereo unspecified),-10,·,5,30*,15,-3,-0.09,Sypro dye melt=-26
CCCCOc1ccccc1C1NC(=O)NC(C)=C1C(=O)OCCOC (stereo unspecified),3,0,12,-5,-1,4,·,
Cc1ccccc1OCCC(=O)Nc1cc(S(=O)(=O)N2CCCCC2)ccc1N1CCN(C)CC1,-12,·,18,54*,28,-6,0.02,
COc1cc(/C=N/NC(=O)c2cc(-c3ccco3)nc3ccccc23)cc(OC)c1O,-10,1,2,-2,2,-4,·,
CC(=O)Nc1c(N)c2ccccc2oc1=O,-2,3,0,14*,5,-6,-0.16,Sypro dye melt=-26
CC(OC(=O)COc1ccccc1Cc1ccccc1)C(=O)N(C)c1ccccc1 (stereo unspecified),2,-1,-8,1,-2,-9,·,
CC(C)c1nc(SCC(=O)N2CCCCC2)c2c(=O)n(C)c(=O)n(C)c2n1,·,·,·,·,·,10,·,
CC(=O)c1ccc(NC(=O)c2cccc(N3C(=O)c4ccccc4C3=O)c2)cc1,3,-1,-5,-1,0,4,·,
COc1cccc(NC(=O)N(CCN(C)C)C(C)c2cccnc2)c1 (stereo unspecified),4,1,-5,-1,23,-3,·,
COc1ccc(-c2c(C)c3ccc(O)cc3oc2=O)cc1OC,-2,-3,-6,0,0,-5,·,
COCCCN1C(=O)c2ccc(C(=O)Nc3ccc(C)cc3C)cc2C1=O,-8,-8,-6,39*,2,6,-0.14,
O=C1C(Cl)=C(NS(=O)(=O)c2ccc([N+](=O)[O-])cc2)C(=O)c2ccccc21,10,0,-2,20*,-2,6,0.76*,
COc1ccc2c(c1)c1nc3ccccc3nc1n2CC(=O)OC(C)C,-9,-46,13,24*,29,-6,-0.1,Sypro dye melt=-29
Cc1cc(C)c2c(SC(C)C)nc(N)nc2n1,-61,6,47*,23*,14,-5,-0.18,

# Screening data (PubChem)
